The values below come from PubChem BioAssay AID720664 (National Center for Advancing Translational Sciences (NCATS), 2013).

The structures appear in SMILES notation. Records with an inconclusive call do not appear. Where a call stands in place of a potency, no number is given. Activity calls are given as the source filed them. Calls come from the whole dose curve; as a rule, active = well fitted inhibition curve with a large enough effect; inconclusive = small, poorly fitted or top-dose-only effect; inactive = flat fitted curve, though single readings scatter.

The target in this test is Galactokinase (Homo sapiens) (UniProt P51570). Put plainly: qHTS for Inhibitors of Human Galactokinase (GALK): SAR round 3. Particulars: ADP detection luminescence, 1 h; series mostly up to 57.5 µM. From the text: Inherited deficiency of galactose-1-phosphate uridyltransferase (GALT) can result in a potentially lethal disorder called Classic Galactosemia (OMIM 230400). Several lines of evidence indicate that an elevated level of galactose-1-phosphate (gal-1-p), the product of galactokinase (GALK), is a major, if not sole, pathogenic mechanism in patients with classic galactosemia. Therefore, finding inhibitors of GALK is a potential novel therapy for this inherent metabolic disease and is the long term goal of this project. Active compounds observed in the qHTS GALK assay (AID: 1868) were cherry picked and re-screened for validation. GALK (provided by Kent Lai) was assayed using ATP and D-(+)-Galactose (Sigma-Aldrich cat# G0750) as substrates. Promega ADP-Glo technology was used to detect the ADP product formed after the kinase reaction. Kinase reactions with and without GALK were used as negative and positive controls together with Protein Tyrosine Phosphatase CD45 inhibitor (EMD Bioscience cat# 540215) which is shown to inhibit GALK activity. Decrease in activity corresponds to inhibition of the enzyme, the desired outcome for this assay. NIH Molecular Libraries Probe Production Network [MLPCN] NIH Chemical Genomics Center [NCGC] Grant: MH085689-01 PI Name: Kent Lai, University of Utah
Sequence of Galactokinase (Homo sapiens) (P51570 whole entry, looked up): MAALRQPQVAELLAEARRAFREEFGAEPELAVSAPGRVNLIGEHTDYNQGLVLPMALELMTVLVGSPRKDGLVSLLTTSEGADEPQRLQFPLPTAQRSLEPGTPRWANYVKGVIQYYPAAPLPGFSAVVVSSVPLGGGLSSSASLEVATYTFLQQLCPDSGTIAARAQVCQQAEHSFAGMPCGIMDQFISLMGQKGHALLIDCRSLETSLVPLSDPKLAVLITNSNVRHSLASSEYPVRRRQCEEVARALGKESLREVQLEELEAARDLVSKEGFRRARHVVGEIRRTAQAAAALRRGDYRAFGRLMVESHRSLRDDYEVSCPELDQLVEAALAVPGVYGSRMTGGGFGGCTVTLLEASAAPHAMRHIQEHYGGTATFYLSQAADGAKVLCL
Three uL/well of ATP-buffer solution (35 uM ATP, 20mM HEPES pH8.0, 5 mM MgCl2, 60 mM NaCl, 1 mM DTT, 0.01% BSA final concentration) was dispensed into 1536-well, assay plates (Greiner, solid white medium-binding plates) with Aurora Discovery BioRAPTR Flying Reagent Dispenser (FRD; Beckton-Dickenson). Compound and control solution (23 nL) was transferred to the assay plate using the Kalypsys 1536-pin tool apparatus. One uL/well GALK-galactose solution (5 nM GALK, 100 uM galactose, 20 mM HEPES pH8.0, 5 mM MgCl2, 60 mM NaCl, 1 mM DTT, 0.01% BSA final concentration) was then added using the FRD yielding a total kinase reaction volume of 4 uL/ well. After 1 hour of room temperature incubation, 4 uL Kinase-Glo Plus reagent was added for a final assay volume of 8 uL/well. Luminescence was detected with the ViewLux plate reader (Perkin Elmer, Waltham, MA) after 2 min incubation using a 1 sec exposure time and 2x binning.
(In general: Quantitative high-throughput screening tests each substance at several concentrations.)
For the compound `O=C1CCCC2=C1C(c1[nH]ncc1Cl)NC(=NCCc1ccc(O)cc1)N2` (stereo not given), the Potency result was “inactive”. On to `CC1(C)CC(=O)C2=C(C1)NC(Nc1nc3ccccc3o1)=NC21CCCC1`, for which the Potency entry was “inactive”.

Turning to `CC1=C(C(=O)Nc2ccc(Cl)cc2)C(c2ccccc2Br)N=C(Nc2nc3ccccc3o2)N1` (stereo not given), the Potency entry is “inactive”. For `CC1=C(C(=O)Nc2nncs2)C(c2[nH]ncc2Cl)N=C(Nc2nc3ccccc3o2)N1` (stereo not given), the Potency is 12.2 µM (active). The result for `O=C1CCCC2=C1C(c1ccc(F)cc1)N=C(Nc1nc3ccccc3o1)N2` (stereo not given) reads “inactive”; that for `CC1=C(C(=O)Nc2noc3ccccc23)C2(CCCC2)N=C(Nc2nc3ccccc3o2)N1`, “inactive”.

In the case of `Cc1ccc2oc(NC3=NC(c4[nH]ncc4Cl)C4=C(CCCC4=O)N3)nc2c1` (stereo not given), the Potency result was “inactive”. Take `N#CC1=C(Nc2nc3ccccc3o2)OC2=C(C(=O)CCC2)C1c1[nH]ncc1Cl` (stereo not given): the Potency result is “inactive”.

On to `COc1ccccc1C1N=C(Nc2nc3ccccc3o2)NC2=C1C(=O)CCC2` (stereo not given), for which the Potency result was “inactive”. The result for `O=C1CCCC2=C1C(c1[nH]ncc1Cl)NC(=NCc1cccs1)N2` (stereo not given) reads “inactive”; that for `O=C1CCCC2=C1C(c1[nH]ncc1Cl)N=C(Nc1ccccn1)N2` (stereo not given), “inactive”. On to `Cc1cccc(C2N=C(Nc3nc4ccccc4o3)NC3=C2C(=O)CCC3)c1` (stereo not given), for which the Potency entry is “inactive”. Regarding `O=C1CCCC2=C1C(c1[nH]ncc1Cl)N=C(Nc1ccccc1)N2` (stereo not given), the Potency result is “inactive”. `CC1=C(C(=O)Nc2noc3ccccc23)C(c2nn(C)cc2Cl)N=C(Nc2nc3ccccc3o2)N1` (stereo not given): the Potency entry was “inactive”. Consider `Cn1cccc1CN=C1NC2=C(C(=O)CCC2)C(c2[nH]ncc2Cl)N1` (stereo not given), for which the Potency entry is “inactive”. The result for `O=C1CCCC2=C1C(c1[nH]ncc1Cl)NC(=NCc1ccoc1)N2` (stereo not given) reads “inactive”; that for `Cn1cnc(CN=C2NC3=C(C(=O)CCC3)C(c3[nH]ncc3Cl)N2)c1` (stereo not given), “inactive”; that for `O=C1CCCC2=C1C(c1[nH]ncc1Cl)N=C(Nc1nccs1)N2` (stereo not given), “inactive”.

Consider `CCOC(=O)c1cnc(NC2=NC(c3ccccc3Cl)C3=C(CCCC3=O)N2)o1` (stereo not given), for which the Potency result was “inactive”.

With `O=C1CC(c2ccccc2)CC2=C1C1(CCCC1)N=C(Nc1nc3ccccc3o1)N2` (stereo not given), the Potency entry was “inactive”. Next, `Cc1nc(C2=NC(c3ccccc3Cl)C3=C(CCCC3=O)N2)cs1` (stereo not given): “inactive”; `O=C1CCCC2=C1C(c1c(Cl)cccc1Cl)N=C(Nc1nc3ccccc3o1)N2` (stereo not given): “inactive”. For the compound `Cc1cc(NC2=NC(c3[nH]ncc3Cl)C3=C(CCCC3=O)N2)no1` (stereo not given), the Potency entry was “inactive”.

`O=C1CCCC2=C1C1(CCCC1)N=C(Nc1nc3ccccc3o1)N2`: the Potency result was “inactive”. The result for `COc1ccc2oc(NC3=NC(c4[nH]ncc4Cl)C4=C(CCCC4=O)N3)nc2c1` (stereo not given) reads “inactive”. Take `O=C1CCCC2=C1C1(CCCC1)N=C(Nc1nc3cc4ccccc4cc3o1)N2`: the Potency result is “inactive”.

In the case of `Cc1ccc(C2N=C(Nc3nc4ccccc4o3)NC3=C2C(=O)CCC3)cc1` (stereo not given), the Potency result was “inactive”. Regarding `Cc1cccc2oc(NC3=NC(c4[nH]ncc4Cl)C4=C(CCCC4=O)N3)nc12` (stereo not given), the Potency entry is “inactive”. Next, `Cn1ncc(Cl)c1C1N=C(Nc2nc3ccccc3o2)NC2=C1C(=O)CCC2` (stereo not given): “inactive”. As to `O=C1C2=C(CN1c1ccccc1)NC(Nc1nc3ccccc3o1)=NC2c1ccccc1Cl` (stereo not given), the Potency entry is “inactive”. With `CCc1ccc2oc(=O)cc(CN3CCN(c4ccccc4F)CC3)c2c1`, the Potency entry is “inactive”. Consider `O=C1NC2=C(C(=O)CCC2)C(c2ccccc2Cl)N1` (stereo not given), for which the Potency entry was “inactive”. Regarding `CC1(C)CC(=O)C2=C(C1)NC(Nc1nc3ccccc3o1)=NC21CCCCC1`, the Potency entry was “inactive”. As to `CC1=C(C(=O)Nc2ccon2)C2(CCCC2)N=C(Nc2nc3ccccc3o2)N1`, the Potency was 17.2 µM (active). For `CC(C)CN1CC2=C(C1=O)C(c1ccccc1Cl)N=C(Nc1nc3ccccc3o1)N2` (stereo not given), the Potency entry was “inactive”.

Turning to `O=C1CCCC2=C1C1(CCSC1)N=C(Nc1nc3ccccc3o1)N2` (stereo not given), the Potency is 19.3 µM (active). Consider `O=C1CCCC2=C1C1(CCCC1)N=C(Nc1nc3ccccc3n1Cc1ccccc1)N2`, for which the Potency result is “inactive”. As to `O=C1CCCC2=C1C(c1cccnc1)N=C(Nc1nc3ccccc3o1)N2` (stereo not given), the Potency result was “inactive”. As to `O=C1CCCC2=C1C(c1[nH]ncc1Cl)N=C(Nc1nc3cc([S+](=O)([O-])N4CCCC4)ccc3o1)N2` (stereo not given), the Potency result is “inactive”. `O=C1CCCC2=C1C(c1[nH]ncc1Cl)NC(=S)N2` (stereo not given): the Potency entry was “inactive”.
